Assay [1] is described as follows: qHTS assay to identify small molecule antagonists of the glucocorticoid receptor (GR) signaling pathway - cell viability counter screen (AID 720693; also: nearly all actives have a fitted effect of over 55% in size). (qHTS replaces the single test concentration by a dilution series.)
Assay [2] is described as follows: qHTS assay for identifying genotoxic compounds that show differential cytotoxicity against isogenic chicken DT40 cell lines with known DNA damage response pathways - wild type cell line (AID 743012). Also: nearly all actives have a fitted effect of over 60% in size. Also: potency is read from the fitted curve at half-maximal effect. Summed up: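 Wild type DT40, 300 cells/well, ~0.5 h settle at 37 C/5% CO2; compounds in DMSO added by pintool; 40 h at 37 C/5% CO2; CellTiter-Glo, 30 min RT; luminescence.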

A short description of assay [3]: qHTS assay for identifying genotoxic compounds that show differential cytotoxicity against isogenic chicken DT40 cell lines with known DNA damage response pathways - Rev3 mutant cell line (AID 743014). Also: nearly all actives have a fitted effect of over 55% in size. Also: potency is read from the fitted curve at half-maximal effect.
Assay [4] in a line: qHTS assay for identifying genotoxic compounds that show differential cytotoxicity against isogenic chicken DT40 cell lines with known DNA damage response pathways - Rad54/Ku70 mutant cell line (AID 743015). Also: potency is read from the fitted curve at half-maximal effect; nearly all actives have a fitted effect of over 60% in size.
Assay [5] in a line: qHTS assay to identify small molecule antagonists of the thyroid receptor (TR) signaling pathway - cell viability counter screen (AID 743064). Also: nearly all actives have a fitted effect of over 50% in size. Also: potency is read from the fitted curve at half-maximal effect. Summed up: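 Same-well viability check: GH3.TRE-Luc cells stimulated with 1 nM T3 alongside test compound for 23.5 h, followed by CellTiter-Fluor fluorescence.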
Assay [6] in a line: qHTS assay to identify small molecule antagonists of the thyroid receptor (TR) signaling pathway (AID 743065). Also: nearly all actives have a fitted effect of over 55% in size. Also: potency is read from the fitted curve at half-maximal effect. In short, it runs like this: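 GH3.TRE-Luc rat pituitary cells (two TREs driving luciferase) were dosed with compound, then stimulated with 1 nM T3 (final) for 23.5 h at 37 C. ONE-Glo luminescence was the read-out, with CellTiter-Fluor fluorescence as the cytotoxicity counter-screen.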

In assay [7] the test system is thyroid hormone receptor (rat, GH3 cells). In words: qHTS assay to identify small molecule agonists of the thyroid receptor (TR) signaling pathway (AID 743066; calls by dose curve).
Assay [8] deals with Estrogen receptor (Homo sapiens) (UniProt P03372). In words: qHTS assay to identify small molecule antagonists of the estrogen receptor alpha (ER-alpha) signaling pathway (AID 743069; active = well fitted curve in the direction sought with a large enough effect in the signal ratio in the repeat runs, not every such curve was filed as active; the % refers to the signal ratio). Summed up: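 HEK293 ER-alpha-UAS-bla GripTite cells, held overnight in 2% charcoal-stripped FBS, 5,000 cells/well, preincubated 4 h, then compound plus 17beta-estradiol for 18 h at 37C. Beta-lactamase read by LiveBLAzer B/G FRET substrate, 2 h at room temperature.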

Assay [9] is described as follows: qHTS assay to identify small molecule antagonists of the estrogen receptor alpha (ER-alpha) signaling pathway - cell viability counter screen (AID 743074; calls by dose curve;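 also: HEK293 cells carrying ER-alpha-UAS-bla reporter stimulated with 17beta-estradiol; nearly all actives have a fitted effect of over 45% in size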).
In assay [10] the target is Estrogen receptor (Homo sapiens) (UniProt P03372). Nature of the assay: qHTS assay to identify small molecule agonists of the estrogen receptor alpha (ER-alpha) signaling pathway (AID 743075; calls by dose curve).
The target is the same in assay [11]. In words: qHTS assay to identify small molecule agonists of the estrogen receptor alpha (ER-alpha) signaling pathway using the BG1 cell line (AID 743079). Also: nearly all actives have a fitted effect of over 20% in size.
A short description of assay [12]: qHTS assay to identify small molecule antagonists of the estrogen receptor alpha (ER-alpha) signaling pathway using the BG1 cell line (AID 743080; calls by dose curve; also: series mostly up to about 70 µM; nearly all actives have a fitted effect of over 25% in size). In short, it runs like this:
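Antagonist mode: compounds in DMSO were pinned onto BG1-Luc-4E2 cells alongside 17beta-estradiol agonist, incubated 21.5 h, and ERE-driven luciferase measured with ONE-Glo. Cytotoxicity was multiplexed using CellTiter-Fluor fluorescence.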

A short description of assay [13]: qHTS assay to identify small molecule antagonists of the estrogen receptor alpha (ER-alpha) signaling pathway using the BG1 cell line - cell viability counter screen (AID 743081).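 Also: compound given together with 17beta-estradiol as the ER stimulus; series mostly up to about 70 µM; nearly all actives have a fitted effect of over 45% in size.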
Assay [14] has as its target Aromatase (Homo sapiens) (UniProt P11511). In words: qHTS assay to identify aromatase inhibitors (AID 743083). Also: nearly all actives have a fitted effect of over 55% in size. Also: potency is read from the fitted curve at half-maximal effect.
A short description of assay [15]: qHTS assay to identify small molecule antagonists of the androgen receptor (AR) signaling pathway - cell viability counter screen (AID 743033; also: nearly all actives have a fitted effect of over 45% in size).
Assay [16] can be described thus: qHTS assay to identify small molecule antagonists of the androgen receptor (AR) signaling pathway using the MDA cell line - cell viability counter screen (AID 743041; also: nearly all actives have a fitted effect of over 45% in size). Summed up: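 MDA-kb2 AR-luc cells (MMTV-luciferase, AR/GR responsive) treated with compounds plus R1881 agonist for 16 h at 37C. CellTiter-Fluor added at 15.5 h; fluorescence read after 30 min in the same wells.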

Assay [17] concerns the target Androgen receptor (Homo sapiens) (UniProt P10275). Nature of the assay: qHTS assay to identify small molecule agonists of the androgen receptor (AR) signaling pathway using the MDA cell line (AID 743040; also: nearly all actives have a fitted effect of over 20% in size). In short, it runs like this:
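MDA-kb2 breast carcinoma cells carrying MMTV-luciferase (responsive to AR and GR), plated 5 h then treated 16 h with compounds at 37C, 0% CO2. Read-out was ONE-Glo luminescence after 30 min at room temperature.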

Assay [18] shares this target. In words: qHTS assay to identify small molecule antagonists of the androgen receptor (AR) signaling pathway using the MDA cell line (AID 743042; also: nearly all actives have a fitted effect of over 55% in size; also: potency is read from the fitted curve at half-maximal effect). Summed up: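 MDA-kb2 breast carcinoma cells carrying MMTV-luciferase (AR/GR responsive) were co-treated with compounds and the agonist R1881 for 16 h at 37C. Inhibition read as ONE-Glo luminescence; CellTiter-Fluor fluorescence measured in parallel for cytotoxicity.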

For assay [19] the target is unchanged. Nature of the assay: qHTS assay to identify small molecule antagonists of the androgen receptor (AR) signaling pathway (AID 743035; active = well fitted inhibition curve with a large enough effect in the signal ratio in the repeat runs, not every such curve was filed as active; the % refers to the signal ratio; also: potency is read from the fitted curve at half-maximal effect). Summed up: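 Fluorescence from a beta-lactamase FRET substrate (LiveBLAzer B/G, 2 h, room temperature) measured inhibition of R1881-stimulated signaling in GeneBLAzer AR-UAS-bla HEK293 cells exposed to compound for 16 h at 37C.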

Structures are written as SMILES. Records with an inconclusive call do not appear. Activity calls are given as the source filed them. Unless noted, calls follow the shape of the dose curve; as a rule, active = well fitted curve in the direction sought with a large enough effect in the repeat runs; inconclusive = weak or mixed curves; inactive = no such curve, though single readings can be large; an effect the other way counts as inactive or inconclusive.

Sequence of Aromatase (Homo sapiens) (P11511 whole entry, looked up): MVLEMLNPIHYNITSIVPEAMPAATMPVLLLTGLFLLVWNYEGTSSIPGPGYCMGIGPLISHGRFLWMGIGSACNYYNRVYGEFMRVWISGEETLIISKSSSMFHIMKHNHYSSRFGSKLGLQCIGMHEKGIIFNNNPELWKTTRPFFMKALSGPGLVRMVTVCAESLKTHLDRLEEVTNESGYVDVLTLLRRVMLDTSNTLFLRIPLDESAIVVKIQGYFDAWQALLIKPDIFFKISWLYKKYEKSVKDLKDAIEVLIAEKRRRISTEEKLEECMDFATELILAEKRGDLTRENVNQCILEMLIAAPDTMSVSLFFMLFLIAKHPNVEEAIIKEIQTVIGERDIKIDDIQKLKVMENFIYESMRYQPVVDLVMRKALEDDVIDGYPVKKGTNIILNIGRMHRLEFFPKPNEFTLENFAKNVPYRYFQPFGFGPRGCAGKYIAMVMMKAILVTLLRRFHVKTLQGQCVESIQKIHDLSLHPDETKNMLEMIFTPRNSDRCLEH
Sequence of Androgen receptor (Homo sapiens) (P10275 whole entry, looked up): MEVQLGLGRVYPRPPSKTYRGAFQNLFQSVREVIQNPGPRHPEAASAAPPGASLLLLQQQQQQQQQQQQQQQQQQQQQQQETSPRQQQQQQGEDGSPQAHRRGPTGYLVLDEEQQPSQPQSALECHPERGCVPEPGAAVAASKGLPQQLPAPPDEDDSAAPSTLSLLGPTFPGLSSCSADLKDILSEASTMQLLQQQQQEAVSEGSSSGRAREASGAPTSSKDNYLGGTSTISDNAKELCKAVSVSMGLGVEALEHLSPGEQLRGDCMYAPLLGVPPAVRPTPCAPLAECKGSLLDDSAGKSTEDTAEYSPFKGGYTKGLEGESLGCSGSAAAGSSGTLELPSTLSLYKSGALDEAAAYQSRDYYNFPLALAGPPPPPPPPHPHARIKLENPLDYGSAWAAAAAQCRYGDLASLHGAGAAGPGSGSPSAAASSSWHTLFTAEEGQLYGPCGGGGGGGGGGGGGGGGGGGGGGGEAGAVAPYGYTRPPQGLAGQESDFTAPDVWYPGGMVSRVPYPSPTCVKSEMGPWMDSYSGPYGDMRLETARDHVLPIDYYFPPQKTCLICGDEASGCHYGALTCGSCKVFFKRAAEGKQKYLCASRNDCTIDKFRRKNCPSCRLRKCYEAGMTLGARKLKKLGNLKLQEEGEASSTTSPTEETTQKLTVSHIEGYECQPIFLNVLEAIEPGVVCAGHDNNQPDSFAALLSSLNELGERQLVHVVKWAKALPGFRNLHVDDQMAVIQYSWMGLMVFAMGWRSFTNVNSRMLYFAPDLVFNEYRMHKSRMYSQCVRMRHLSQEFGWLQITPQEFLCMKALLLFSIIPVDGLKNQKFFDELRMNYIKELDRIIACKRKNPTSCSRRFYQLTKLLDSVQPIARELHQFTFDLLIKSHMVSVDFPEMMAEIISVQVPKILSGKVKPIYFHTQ
Sequence of Estrogen receptor (Homo sapiens) (P03372 whole entry, looked up): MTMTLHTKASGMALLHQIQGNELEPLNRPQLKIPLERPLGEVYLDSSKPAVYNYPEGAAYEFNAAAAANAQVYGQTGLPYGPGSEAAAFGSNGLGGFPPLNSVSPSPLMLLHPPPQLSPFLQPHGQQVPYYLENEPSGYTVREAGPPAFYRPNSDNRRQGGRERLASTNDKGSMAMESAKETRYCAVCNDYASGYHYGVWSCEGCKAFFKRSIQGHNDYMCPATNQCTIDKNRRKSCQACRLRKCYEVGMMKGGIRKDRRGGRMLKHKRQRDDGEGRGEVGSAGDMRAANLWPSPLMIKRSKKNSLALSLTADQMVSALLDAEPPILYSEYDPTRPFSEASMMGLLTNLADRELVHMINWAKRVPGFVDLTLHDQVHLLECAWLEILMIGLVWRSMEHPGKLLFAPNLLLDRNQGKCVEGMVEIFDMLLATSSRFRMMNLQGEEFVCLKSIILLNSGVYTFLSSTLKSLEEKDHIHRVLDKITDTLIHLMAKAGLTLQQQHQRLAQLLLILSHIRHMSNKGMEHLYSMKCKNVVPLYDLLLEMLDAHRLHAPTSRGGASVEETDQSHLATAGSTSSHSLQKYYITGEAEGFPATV

With `Clc1ccc(C(OCCN2CCCCC2)c2ccccc2)cc1` (configuration not stated), the Potency result in assay [1], in assay [7], in assay [8], in [9], in assay [10] and in assay [11] was “inactive” each time. For the same molecule, the Potency entry in [12], in assay [13] and in [14] was “inactive” each time. The Potency in [2] is 3.59 µM (active); in assay [3], 11.4 µM (active); in assay [4] it was 10.1 µM (active); in assay [5], 9.02 µM (active); in [6], 11.4 µM (active).
With `CN1C[C@H](CNC(=O)OCc2ccccc2)C[C@@H]2c3cccc4c3c(cn4C)C[C@H]21`, the Potency result in assay [1], in assay [9], in assay [10] and in assay [12] was “inactive” throughout. Further, the Potency in [2] is 5.96 µM (active); in assay [3], 8.41 µM (active); in assay [4] it was 8.41 µM (active); in assay [5] it was 9.44 µM (active); in assay [6], 10.6 µM (active).
In the case of `CC1(C)[C@H](C=C(Cl)Cl)[C@@H]1C(=O)O[C@@H](C#N)c1cccc(Oc2ccccc2)c1`, the Potency entry in [1], in [2], in [3], in assay [15], in [16] and in assay [5] was “inactive” each time. In addition, the Potency result in [6], in assay [7], in [8], in assay [9], in [10] and in assay [12] was “inactive” each time. The Potency result in assay [13] and in [14] was “inactive” each time.
In the case of `NC(=O)CI`, the Potency entry in [1], in assay [2], in [3], in assay [15], in assay [16] and in assay [5] was “inactive” each time. The Potency entry in [6], in [7], in [8], in assay [9], in [10] and in assay [11] was “inactive” in each case. In addition, the Potency result in assay [12], in assay [13] and in [14] was “inactive” each time.
For `COP(=S)(Oc1cc(Cl)c(Br)cc1Cl)c1ccccc1` (configuration not stated), the Potency entry in assay [1], in assay [2], in assay [3], in assay [15], in [17] and in assay [16] was “inactive” in each case. The Potency entry in assay [18], in assay [7], in [8], in [9], in assay [10] and in assay [11] was “inactive” throughout. Also, the Potency result in assay [12] and in assay [13] was “inactive” in each case. For the same molecule, in [6], the Potency was 61.1 µM (active).
On to `O=C(OC1CCCCC1)c1ccccc1C(=O)OC1CCCCC1`, for which the Potency result in assay [1], in assay [16], in assay [7], in assay [9], in [10] and in assay [11] was “inactive” throughout. Further, the Potency entry in assay [13] was “inactive”. For the same molecule, the Potency is 28.8 µM (active) in assay [2], 22.9 µM (active) in assay [3], 25.7 µM (active) in assay [4] and 72.3 µM (active) in [6].
In the case of `COc1ccc(-c2ccccc2)cc1NNC(=O)OC(C)C`, the Potency result in assay [1], in assay [17], in assay [16], in assay [7], in assay [10] and in assay [13] was “inactive” throughout. The Potency result in assay [14] is “inactive”. Moreover, the Potency in [2] is 63.7 µM (active); in assay [3], 71.5 µM (active); in assay [4] it was 28.4 µM (active); in [19], 51 µM (active); in [18], 71.5 µM (active); in [6], 71.5 µM (active).
In the case of `Clc1ccc(C2(Cn3cncn3)CC(Br)CO2)c(Cl)c1` (configuration not stated), the Potency result in assay [1], in assay [16], in [5], in assay [7], in assay [9] and in assay [10] was “inactive” throughout. The Potency entry in assay [13] is “inactive”. The Potency in [2] is 8.58 µM (active); in assay [3], 8.58 µM (active); in assay [4] it was 12.1 µM (active); in assay [14], 17.1 µM (active).

The values above are taken from PubChem BioAssay (Tox21).
